The panel holds about 79,000 compounds, 15% with a hit somewhere; the sample as a whole holds those more often. Unmarked numbers belong to inactive results. Activity calls are given as the source filed them. Cut-off read from the data, not from the text of the source: active = growth inhibition above about 70%; inactive = the rest.

The first experiment in a line: NCI Yeast Anticancer Drug Screen. Data for the mec2-1 strain (AID 157). The settings on record: S. cerevisiae mec2-1 strain, at 50.0 µM (retest, dose inferred, filed as 5.0), stronger effect = higher value. The method in brief:
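Mutant yeast (mec2-1) grown with compound; growth inhibition relative to vehicle control reported.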
With `ClC(Cl)(Cl)/C=C/c1cnc2ccccc2n1`, the growth inhibition is 99% (active).
Regarding `CCc1nc(N)nc(N)c1-c1ccc(N(C)Cc2ccccc2)c([N+](=O)[O-])c1`, the growth inhibition is 0%.
Same read-out and setting: for `O=C(COC(=O)C(c1ccccc1)c1ccccc1)c1ccc(Br)cc1` the value was 23%; for `OCCN1COc2cc3c(cc2C1)OCN(CCO)C3`, 1%.

The experiment is the same for the next values; noted with them: S. cerevisiae mec2-1 strain, at 50.0 µM, stronger effect = higher value.
In the case of `CNS(=O)(=O)c1ccccc1C=C(c1ccccc1)c1ccccc1`, the growth inhibition is 86.2% (active).
`CC(C)c1cc(C(C)C)c(Cl)c(Cl)c1O` (tested in a mixture with another compound): the growth inhibition was 99.5% (active).
As for `Nc1cccc2cccnc12`, the growth inhibition is 27%.
The same measure, in the same setting: for `C[n+]1c(/C=C/c2ccc(N3CCCC3)cc2)sc2ccccc21` the value was 99.2% (active).
Still for that read-out and setting: the result for `Nc1cn(C2OC(CC(c3ccccc3)(c3ccccc3)c3ccccc3)C(O)C2O)c(=O)[nH]c1=O` (configuration not stated) reads 34.9%; that for `c1ccc(Cn2nnc(-c3ccccc3)c2-c2ccccc2)cc1`, 87.6% (active).
For `CCCCCC(CCCCC)OC(=O)CCN(CCCCC)CCCCC`, the growth inhibition is 46.1%.
As for `C=CCC1(OC(C)=O)CC2C(=O)C(=O)C(C1)N2OC(=O)c1ccccc1` (configuration not stated), the growth inhibition was 99.1% (active).
Same read-out and setting: the result for `C=CS(=O)(=O)c1ccc([N+](=O)[O-])cc1` reads 99.7% (active); that for `Cc1ccc(S(=O)(=O)Oc2ccc(C(C)(C)C)cc2Cl)cc1`, 2%.
Consider `O=C(CCl)N1CCN(C(c2ccccc2)c2ccccc2)CC1`, for which the growth inhibition was 85.8% (active).
The same measure, in the same setting: for `Oc1ccc2ccccc2c1.[Cu+2]` the value was 97.2% (active); for `NS(=O)(=O)c1ccc(NC(=O)Cc2nc3ccccc3s2)cc1`, 91% (active).
